# Measurements as given in PubChem BioAssay (EPA / NIEHS).
# Inconclusive results are not listed. Active and inactive are the calls of the source. Rule for the calls: active = hit-call score of the fitted dose curve at least 0.9, where 1 is the maximum; inconclusive = response in the unintended direction; inactive = score below 0.9.
# Target: Androgen receptor (Homo sapiens) (UniProt P10275)
# Assay: ATG_AR_TRANS: Attagene TRANS-FACTORIAL HepG2 Assay for human Androgen Receptor (AR) (AID 2282973)
# Conditions: HepG2 Attagene TRANS-FACTORIAL AR reporter transcription
# Experimental: ATG_TRANS is a cell-based, multiplexed-readout assay that uses HepG2, a human liver cell line, with measurements taken at 24 hours after chemical dosing in a 24-well plate.ATG_AR_TRANS is one of 30 assay component(s) measured or calculated from the ATG_TRANS assay. It is designed to make measurements of mRNA induction, a form of inducible reporter, as detected with fluorescence intensity signals by Reverse transcription polymerase chain reaction (RT-PCR) and Capillary electrophoresis technology.Data from the assay component ATG_AR_TRANS was analyzed into 1 assay endpoint. This assay endpoint, ATG_AR_TRANS, was analyzed in the positive analysis fitting direction relative to DMSO as the negative control and baseline of activity. Using a type of inducible reporter, measures of mRNA for gain-of-signal activity can be used to understand the reporter gene at the transcription factor-level as they relate to the gene AR. Furthermore, this assay endpoint can be referred to as a primary readout, because this assay has produced multiple assay endpoints where this one serves a reporter gene function. To generalize the intended target to other relatable targets, this assay endpoint is annotated to the nuclear receptor intended target family, where the subfamily is steroidal.
# Human liver HepG2 cells are transiently transfected with multiple reporter transcription units (MRTUs) in 6-well plates using FuGene 6 reagent (Roche; 3 ml FuGene/1 mg DNA). The MRTU constructs are regulated by a cis-regulating element (promoter). […] A major difference between the CIS and TRANS system is that in CIS activities of endogenous TFs are measured, whereas the TRANS assay evaluates changes in activities of exogenous, chimeric NR-Gal4 proteins. […] At the end of 24 hour incubation, total RNA was isolated using TriZol reagent (Invitrogen). The isolated RNA is then reverse-transcribed using oligo(dT) primer and Mo-MLV reverse transcriptase (Invitrogen) with DNAse I (Ambion) treatment for 30 min. The one-tenth of the produced cDNA was amplified by PCR using Taq DNA polymerase (Invitrogen) and two reporter sequence-specific primers. The PCR products were fluorescently labeled by primer extension with 6-arboxyfluorescein (6-FAM) 5'-labeled reporter sequence-specific primer (2 min at 95 C, 20 s at 68 C and 10 min at 72 C) and these products were digested with 5U of HpaI (New England Biolabs) for 2h at 37 C. The fragments were purified using Qiaquick PCR columns (Qiagen), analyzed on an ABI 3130xL genetic analyzer (Applied Biosystems) with peak positions identified by using a set of X-rhodamine (ROX)-labeled MapMarker1000 molecular weight standards (BioVentures). The raw capillary electrophoresis data was processed using Attagraph software (Attagene).
# Chain of Androgen receptor (Homo sapiens) (P10275 whole entry, looked up): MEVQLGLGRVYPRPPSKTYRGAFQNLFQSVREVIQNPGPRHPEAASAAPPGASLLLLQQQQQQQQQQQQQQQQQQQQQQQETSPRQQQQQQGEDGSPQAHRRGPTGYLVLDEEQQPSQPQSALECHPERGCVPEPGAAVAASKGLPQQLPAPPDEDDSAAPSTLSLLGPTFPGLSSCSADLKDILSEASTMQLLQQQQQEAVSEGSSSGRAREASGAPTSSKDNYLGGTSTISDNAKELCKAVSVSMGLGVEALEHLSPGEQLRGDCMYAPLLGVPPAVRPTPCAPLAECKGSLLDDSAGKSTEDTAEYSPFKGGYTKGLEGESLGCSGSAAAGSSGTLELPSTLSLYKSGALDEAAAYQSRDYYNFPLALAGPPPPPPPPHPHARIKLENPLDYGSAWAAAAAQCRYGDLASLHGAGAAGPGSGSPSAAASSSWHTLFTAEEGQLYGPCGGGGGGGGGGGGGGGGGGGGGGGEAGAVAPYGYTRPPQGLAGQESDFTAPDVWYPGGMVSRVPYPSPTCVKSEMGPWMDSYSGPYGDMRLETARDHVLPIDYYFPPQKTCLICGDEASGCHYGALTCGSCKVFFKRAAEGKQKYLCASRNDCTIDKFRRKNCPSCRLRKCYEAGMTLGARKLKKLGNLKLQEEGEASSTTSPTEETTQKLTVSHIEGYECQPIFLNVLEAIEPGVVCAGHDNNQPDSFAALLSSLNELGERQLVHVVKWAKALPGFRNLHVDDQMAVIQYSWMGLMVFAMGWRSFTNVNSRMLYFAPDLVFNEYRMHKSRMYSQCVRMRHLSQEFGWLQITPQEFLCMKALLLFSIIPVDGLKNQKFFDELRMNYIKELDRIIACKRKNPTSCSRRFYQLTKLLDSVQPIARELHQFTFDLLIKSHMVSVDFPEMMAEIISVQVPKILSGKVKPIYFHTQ
row,SMILES,outcome
1,CN(C)c1ccc(N=NS(=O)(=O)O)cc1,inactive
2,COC(=O)c1cccnc1,inactive
3,c1ccc2c(c1)c1cccc3ccc4cccc2c4c31,inactive
4,CC(C)(C)c1cc(O)c(C(C)(C)C)cc1O,inactive
5,CNC(=O)Oc1cc(C)c(SC)c(C)c1,inactive
6,Cc1ccc(S(=O)(=O)Oc2ccc(N=Nc3ccc(-c4ccc(N=Nc5c(O)ccc6cc(S(=O)(=O)O)cc(S(=O)(=O)O)c56)c(C)c4)cc3C)cc2)cc1,inactive
7,C=CCOCC(O)CCl (stereo not given),inactive
8,CC(C)c1ccc2c(c1)CC[C@H]1[C@](C)(CN)CCC[C@]21C,inactive
9,Oc1ccc(/C=C/c2cc(O)cc(O)c2)cc1,inactive
10,C=CC(=O)OCCC(F)(F)C(F)(F)C(F)(F)C(F)(F)F,inactive
11,O=C(O)C[C@H](O)C[C@H](O)/C=C/c1c(C2CC2)nc2ccccc2c1-c1ccc(F)cc1,inactive
12,CC1=CCC2C(=O)OC(=O)C2C1 (stereo not given),inactive
13,NCC(F)(F)C(F)(F)C(F)(F)C(F)(F)F,inactive
14,CCCC1CCOC(C)S1 (stereo not given),inactive
15,Cc1ccc2ccc3ccc(C)cc3c2c1,inactive
16,Nc1c(Cl)cc(Cl)cc1[N+](=O)[O-],inactive
17,CCCCCCOC(=O)c1ccc(O)cc1,inactive
18,O=S(=O)(OCCOC(F)(F)F)C(F)(F)F,inactive
19,CCCCC[C@H](O)CC(=O)CCc1ccc(O)c(OC)c1,inactive
20,OCc1cccc(Oc2ccccc2)c1,inactive

row,SMILES,outcome
1,CSc1nnc(C(C)(C)C)c(=O)[nH]1,inactive
2,O=C=Nc1cccc2c(N=C=O)cccc12,inactive
3,COc1cc(CCC(C)=O)ccc1O,inactive
4,CCc1cccc(CC)c1NC(=O)C(=O)O,inactive
5,CCOC(=O)[C@H](O)[C@@H](O)C(=O)OCC,inactive
6,CC=CC(F)(F)C(F)(F)C(F)(F)F,inactive
7,CC=C(C)C(C)=O,inactive
8,CC1CCC(C(=O)O)CC1 (stereo not given),inactive
9,CC(=O)CC(C)C,inactive
10,Oc1ccc(Cl)cc1Cc1cc(Cl)ccc1O,inactive
11,C=C(C)C(=O)OCCOC(=O)C(=C)C,inactive
12,CCOc1ccc2c(c1)C(C)=CC(C)(C)N2,inactive
13,CC1COC(=O)O1 (stereo not given),inactive
14,OC[C@H]1O[C@@H](O[C@H]2[C@H](O)[C@@H](O)[C@H](O)O[C@@H]2CO)[C@H](O)[C@@H](O)[C@H]1O,inactive
15,CCOCCOCCO,inactive
16,CN(C)C(=O)Nc1ccc(Cl)c(Cl)c1,inactive
17,COc1cc(OC)nc(Oc2cccc(Oc3nc(OC)cc(OC)n3)c2C(=O)O)n1,inactive
18,O=c1cccc[nH]1,inactive
19,CCC(=O)OC/C=C(\C)CCC=C(C)C,inactive
20,Nc1ccnc(=O)[nH]1,inactive
